PubChem BioAssay AID1822 (The Scripps Research Institute Molecular Screening Center, 2009)
Where “and” joins values, the source holds several entries; their conditions need not be identical. Identical values can stand only once. Hit rate of the full screen: of about 290,000 compounds, about 3,500 (1.2%) were called active. This is one part of a sample in which actives are shown more often than they occur.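 The calls were made as follows: active = inhibition above the campaign mean inhibition over all tested compounds plus 3 SD (cut at about 28% in these data); inactive = the rest.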

Test system: M18 aspartyl aminopeptidase (Plasmodium falciparum 3D7)
Assay: PfM18AAP inhibitors, malaria aminopeptidase, primary screen, biochemical, QFRET, recombinant enzyme (AID 1822);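 also: 0% = plate median of test compound wells and 100% = 2 mM ZnCl2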
Settings: H-Glu-NHMec fluorogenic cleavage, at 7.35 µM, active compounds read high

SMILES	inhibition
CCOC(=O)N1CCN(Cc2nc3cc(NC(=O)CC)ccc3n2CC)CC1	-7.14% (inactive)
O=c1c2cc([N+](=O)[O-])ccc2nc2n1CCC2	3.84% (inactive)
CN(C)CCCN(C(=O)COc1ccccc1)c1nc2c(Cl)cccc2s1	-2.07% (inactive)
c1cnc(N2CCN(c3ccc4ccccc4n3)CC2)nc1	-7.11% (inactive)
CCOc1ccc(-n2c(O)c(/C=N/Nc3nnc(C)c(=O)[nH]3)c3ccccc3c2=O)cc1	34% (active)
Cc1cc([N+](=O)[O-])c(-c2ccc(/C=N/n3cnnc3)o2)cc1Cl	40.4% (active)
CC(=O)Oc1ccccc1C(=O)Nc1ncc([N+](=O)[O-])s1	35.7% (active)
O=C(Nc1cc(N2CCOCC2)ncn1)NC1(C(F)(F)F)Oc2ccc(Cl)cc2O1 (stereo not given)	89.4% (active)
CC(OC(=O)c1ccc2noc(-c3ccccc3)c2c1)C(N)=O (stereo not given)	31.9% (active)
Cc1ccc(C)c(N2CCN(C(=O)CCCCCn3c(=S)[nH]c4ccc(N5CCOCC5)cc4c3=O)CC2)c1	5.1% (inactive)
CCOC(=O)c1cccc(NS(=O)(=O)c2c(C(=O)N3CCCCCC3)c(C)n(C)c2C)c1	0.1% (inactive)
O=C(CN1CCOC1=O)N1CCCC(Nc2ccc(F)c(F)c2)C1 (stereo not given)	-0.1% (inactive)
CC(/C=C/C1(O)C(C)CC(=O)CC1(C)C)OC1OC(CO)C(O)C(O)C1O (stereo not given)	49.9% (active)
CC(C)(C)SCCSC1=CC(=O)CC(c2ccccc2)C1 (stereo not given)	-7.92% (inactive)
CC(C)(C)c1ccc(C(=O)N2CCC(C(=O)N3CCCCC3)CC2)cc1	-4.18% (inactive)
CCc1nn(CCCN2CCN(c3cccc(Cl)c3)CC2)c(=O)n1CCOc1ccccc1	8.14% (inactive) and 7.54% (inactive)
O=C(CCN1c2ccccc2Sc2ccccc21)Nc1ccccc1	6.09% (inactive)
CCN(CC)c1ccc(/C=N/NC(=O)c2cnccn2)c(O)c1	9.64% (inactive)
O=S(=O)(NC1CC1)c1ccc(F)c(F)c1	-0.16% (inactive)
Cc1occc1C(=O)N/N=C/c1ccc(-c2cccc([N+](=O)[O-])c2)o1	9.99% (inactive)
Cc1ccccc1N1CCN(CC(=O)NCc2ccc(Cl)cc2)CC1	4.87% (inactive)
Cn1c(=O)c([N+](=O)[O-])c(Oc2ccccc2)c2ccccc21	24% (inactive)
Oc1ccc(C2Nc3cccc4cccc(c34)N2)cc1	31.7% (active)

SMILES	inhibition
Cc1cc(C)n(-c2ccc(NC(=O)C3CCCCN3C(=O)c3cccs3)cc2)n1 (stereo not given)	10.7% (inactive)
O=[N+]([O-])c1ccc(N=Cc2c(O)ccc3ccccc23)cc1	-0.85% (inactive)
CCOC(=O)c1c(C)[nH]c(C)c1S(=O)(=O)NCCCc1ccco1	-16.1% (inactive)
O=C(N/N=C/c1c[nH]c2ccccc12)c1ccccc1O	9.89% (inactive)
CC1=NN(c2ccc(Cl)c(C(=O)O)c2)C(=O)/C1=C/c1ccc(-c2ccccc2[N+](=O)[O-])o1	3.82% (inactive)
Cc1ccc2nc(-c3ccncc3)cc(C(=O)Nc3ccncc3)c2c1	1.48% (inactive)
COc1cc(SC)ccc1C(=O)N(Cc1ccccc1)c1ccccc1	0.45% (inactive)
Cc1ccc(-c2n[nH]c(=S)n2/N=C/c2cc3c(cc2[N+](=O)[O-])OCO3)cc1	17.7% (inactive)
COc1cc(NC(=S)N2CCCC(C)C2)cc(OC)c1OC (stereo not given)	16.2% (inactive)
NC(=O)c1c(NC(=O)CSc2nc(N)cc(=O)[nH]2)sc2c1CCCC2	8.38% (inactive)
ONC(=Nc1ccc(Cl)cc1)c1ccccc1Cl	18.2% (inactive)
OC(c1ccc(Cl)cc1)C(CN1CCOCC1)c1ccccc1 (stereo not given)	1.27% (inactive)
CC(C)c1ccc(NC(=S)NC2CC3C=CC2C3)cc1 (stereo not given)	-6.48% (inactive)
Cc1ccc(C(=O)c2c(NC(=O)c3ccncc3)sc3c2CCCC3)cc1	-11.4% (inactive)
CNc1nnc(-c2ccco2)s1	-6.9% (inactive)
Cc1nc2ccc(S(=O)(=O)NC(C(=O)N3CCCCCC3)C(C)C)cc2s1 (stereo not given)	-0.39% (inactive)
O=C(NCCN1CCOC1=O)C1CCC(=O)N(CCc2ccc(Cl)cc2)C1 (stereo not given)	-13.3% (inactive)
CCOc1ccc(N/C=C/C(=O)c2ccccc2)cc1	0.48% (inactive)
COc1cccc2sc(Nc3nc(C)c(C(C)=O)s3)nc12	7.92% (inactive)
COc1ccc([N+](=O)[O-])cc1-c1nc2ccccc2nc1-c1ccccc1	0.66% (inactive)
S=C(NCCc1ccccc1)N1CCCCC1	-5.18% (inactive)
CCOc1cc(/C=C2\SC(N3CCCC(C)C3)=NC2=O)ccc1O (stereo not given)	9.44% (inactive)
O=C(c1cc2cc(Br)cc(Br)c2oc1=O)N1CCOCC1	-1.08% (inactive)

SMILES	inhibition
Cc1cc2nc3c(=O)n(Cc4ccccc4)c(=O)[nH]c3nc2cc1N	33.3% (active)
Cc1nc(N2CCOCC2)c2c(C)c(C(=O)Nc3ccc(C(F)(F)F)cc3)sc2n1	-14.6% (inactive)
Cc1onc(C(=O)NN)c1-c1csc(COc2ccccc2)n1	-8.62% (inactive)
COC(=O)C1CCN(C(=O)c2ccc3oc(Cc4ccc(Cl)cc4)nc3c2)CC1	6.38% (inactive)
CCN(CC)S(=O)(=O)c1cc([N+](=O)[O-])ccc1NNC(=O)Nc1ccccc1	48.1% (active)
CCn1ccnc1CNC(=O)CC1C(=O)NCCN1Cc1ccc(F)cc1Cl (stereo not given)	33.7% (active)
Cc1ccc(-c2ccc(/C=C(\C#N)C(N)=S)o2)c([N+](=O)[O-])c1	34% (active)
CCN(CC)S(=O)(=O)c1cc([N+](=O)[O-])ccc1N=Nc1c(O)n(C)c2ccccc12	-3.78% (inactive)
Fc1cc(F)c2nc(Nc3nc4c(F)cccc4s3)sc2c1	-6.75% (inactive)
Brc1ccccc1/C=N/Nc1nc2ccccc2o1	-0.38% (inactive)
O=C(CSc1nccc(=O)[nH]1)Nc1ccc(N2CCOCC2)c(Cl)c1	2.24% (inactive)
O=C(Nc1nnc(C2COc3ccccc3O2)o1)c1ccc(F)cc1 (stereo not given)	5.07% (inactive)
CC1CCN(C(=O)C2CCN(S(=O)(=O)N3CCC4(CC3)OCCO4)CC2)CC1	-6.53% (inactive)
COc1c(O)ccc2c1CN1CCc3cc4c(cc3C1C2)OCO4 (stereo not given)	42.2% (active)
NC(=S)N/N=C/c1coc2cc(Cl)ccc2c1=O	50.2% (active)
COc1ccc(C(=O)NC2CC2)cc1OC1CCN(C/C=C/c2ccccc2)CC1	-7.74% (inactive)
O=C1CC(c2ccccc2)=NN1c1ccc([N+](=O)[O-])cc1	0.8% (inactive)
Cc1ccc2c(c1)sc1ncc(NC(=O)c3ccccc3)c(=O)n12	-1.31% (inactive)
CC1C/C(=N/NC(=O)c2cccs2)CC(C)(C)C1 (stereo not given)	-19.4% (inactive)
COc1cccc(C2Nc3cccc4cccc(c34)N2)c1	-7.19% (inactive)
Cc1c(C)c2ccc(OCC(=O)N3CCC(C(=O)O)CC3)c(C)c2oc1=O	3.02% (inactive)
CSC(=S)N/N=C/c1c[nH]c2ccccc12	9.14% (inactive)
Oc1ccc(/C=N/Nc2nc(-c3ccccc3F)nc3ccccc23)c(O)c1	18% (inactive)

SMILES	inhibition
Cc1ccc(CNC(=O)C(=O)c2cn(CC(=O)N3CCCC3)c3ccccc23)cc1	2.97% (inactive)
Oc1ccc(N=Cc2c(O)ccc3ccccc23)cc1	28.4% (active)
Cc1cccc(N2CCN(C(=O)CCS(=O)(=O)c3ccc4c(c3)NC(=O)C(C)S4)CC2)c1C (stereo not given)	-6.34% (inactive)
CC(=O)N1c2ccc(S(=O)(=O)N3CCC(C(=O)NC4CCCCC4C)CC3)cc2CC1C (stereo not given)	17.8% (inactive)
Nc1ccccc1SC(C[N+](=O)[O-])c1ccccc1 (stereo not given)	14.1% (inactive)
Cc1ccc(OCc2n[nH]c(=S)n2-c2ccc(C)cc2)cc1	14.1% (inactive)
O=C(CCn1nnc2ccccc21)OCC(=O)c1ccc([N+](=O)[O-])cc1	21.8% (inactive)
COc1cc(CN2CCCN(C)CC2)c([N+](=O)[O-])cc1OC	13.4% (inactive)
Cn1ncc(Br)c1C(=O)NC1CCCC1	-2.67% (inactive)
O=[N+]([O-])c1cccc(S(=O)(=O)NCc2ccccn2)c1	-8.77% (inactive)
O=C(CCC1CCCC1)N=C1SC2CS(=O)(=O)CC2N1Cc1ccccc1 (stereo not given)	9.31% (inactive)
O=S(=O)(c1ccc(NC(=S)NN=C(C2CC2)C2CC2)cc1)N1CCOCC1	34.2% (active)
CCOc1ccccc1NC(=O)c1cccnc1	-12.7% (inactive)
COC(=O)c1c(C)oc2ccc(N(C(=O)Oc3ccccc3)S(=O)(=O)c3ccccc3)cc12	-12.4% (inactive)
NC(=O)c1c(NC(=O)CSc2nnc(-c3ccco3)n2N)sc2c1CCCC2	34.4% (active)
O=C(Nn1cnc2ccccc2c1=O)c1ccc([N+](=O)[O-])cc1Cl	-1.63% (inactive)
CSc1nc2ccccc2c(=O)n1Cc1ccc(F)cc1	4.37% (inactive)
O=c1[nH]c2c(c(=O)n1Cc1ccccc1)CCC2	-7.19% (inactive)
OCCN1CCN(C(=S)c2ccc(-c3ccccc3)cc2)CC1	50% (active)
O=C(NNS(=O)(=O)c1ccc(F)cc1)C1CCCCC1	-0.96% (inactive)
Cc1cc(=O)[nH]c(S)c1C#N	31.9% (active)
